In PubChem BioAssay (NCATS):
Inconclusive results are not listed. Active and inactive are the calls of the source. Calls come from the whole dose curve; as a rule, active = well fitted cell-killing curve with a large enough effect; inconclusive = small, poorly fitted or top-dose-only effect; inactive = flat fitted curve, though single readings scatter.

Test: qHTS of pediatric cancer cell lines to identify multiple opportunities for drug repurposing: Primary screen for TC32 cells (AID 1347089); note: nearly all actives have a fitted effect of over 60% in size
Conditions: TC32 Ewing sarcoma viability, CellTiter-Glo luminescence, 48 h; series mostly up to 45.8 µM; activity change, negative = cytotoxic: at the top concentration
Outline: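 Luminescent CellTiter-Glo read-out of metabolically active TC32 cells after 48 h compound exposure. Primary: MIPE 11-point, 0.78 nM–46 µM; NPC 8-point, 0.59 nM–46 µM. Confirmatory: 11-point dilutions.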
% is set by controls: 0 for no effect and ±100 for the full control effect; potency is the fitted concentration of half-maximal effect.

SMILES | Potency | activity change, negative = cytotoxic
COc1ccc(-c2ccc3ncc4c(c3c2)n(-c2ccc(N3CCNCC3)c(C(F)(F)F)c2)c(=O)n4C)cn1 | 16.5 nM (active) | 
CCCCN(CCCC)CC(O)c1cc(Cl)cc2c1-c1ccc(Cl)cc1C2=Cc1ccc(Cl)cc1 (stereo unspecified) |  | 5.58% (inactive)
CC(C)(F)C[C@H](N[C@@H](c1ccc(-c2ccc(S(C)(=O)=O)cc2)cc1)C(F)(F)F)C(=O)NC1(C#N)CC1 |  | 1.28% (inactive)
Cc1cc(NC(=O)Nc2ccc(N(C)C)cc2)c2cc(F)cc(F)c2n1 |  | 11.7% (inactive)
COc1nccc(-c2c(-c3ccc(F)cc3)ncn2C2CCNCC2)n1 |  | -13.1% (inactive)
C=C1c2cccc(O)c2C(O)=C2C(=O)[C@@]3(O)C(O)=C(C(N)=O)C(=O)[C@@H](N(C)C)[C@@H]3[C@@H](O)[C@H]12 |  | 2% (inactive)
COc1ccc(-c2oc3c(CC=C(C)C)c(O)cc(O)c3c(=O)c2O)cc1 |  | 7.68% (inactive)
Cc1cc(C(C)Nc2ccccc2)c2nc(N3CCOCC3)cc(=O)n2c1 (stereo unspecified) |  | 0.48% (inactive)
O=C(O)C1=CC(O)C(O)[C@H](O)C1 (stereo partly specified) |  | 12.2% (inactive)
CC(C)(CO)[C@@H](O)C(=O)NCCC(=O)O |  | 7.33% (inactive)
CC(C)(OCc1nn(Cc2ccccc2)c2ccccc12)C(=O)O |  | 3.13% (inactive)
NS(=O)(=O)c1cc(Cl)c(Cl)c(S(N)(=O)=O)c1 |  | 9.17% (inactive)
COc1cc2ncnc(Nc3cc(Br)c(O)c(Br)c3)c2cc1OC |  | -0.643% (inactive)
CCOC(=O)N1CCN([N+]([O-])=NOc2cc(ON=[N+]([O-])N3CCN(C(=O)OCC)CC3)c([N+](=O)[O-])cc2[N+](=O)[O-])CC1 |  | 11.8% (inactive)
CCC=CC[C@H]1C(=O)CC[C@@H]1CC(=O)OC |  | -2.99% (inactive)
N[C@@H](CC(=O)N1CCn2c(nnc2C(F)(F)F)C1)Cc1cc(F)c(F)cc1F |  | 6.56% (inactive)
CCCCOCCOc1nc(-c2ccc(C(=O)O)c(F)c2)sc1C |  | -6.47% (inactive)
CN[C@@H](C)[C@H]1[C@H](O)C[C@@]2(C)[C@@H]3CC[C@H]4C(C)(C)[C@@H](NC)CC[C@@]45C[C@@]35CC[C@]12C |  | 6.89% (inactive)

SMILES | Potency | activity change, negative = cytotoxic
NC[C@H]1O[C@H](O[C@@H]2[C@@H](O)[C@@H](O[C@H]3O[C@H](CO)[C@@H](O)[C@H](N)[C@@H]3O)[C@H](N)C[C@@H]2N)[C@H](O)[C@@H](O)[C@H]1O |  | 5.61% (inactive)
OC1CCC(Nc2ncc3nc(Nc4c(F)cc(F)cc4F)n([C@@H]4CCOC4)c3n2)CC1 (stereo partly specified) |  | 6.32% (inactive)
CC=C1C2C=C(C)CC1(N)c1ccc(=O)[nH]c1C2 (stereo unspecified) |  | 1.62% (inactive)
CC(C)CN(C[C@H](O)[C@H](Cc1ccccc1)NC(=O)O[C@H]1CCOC1)S(=O)(=O)c1ccc(N)cc1 |  | 4.84% (inactive)
Cc1ccc(S(=O)(=O)Nc2nc3ccccc3nc2Nc2ccc3nsnc3c2)cc1 |  | 3.38% [at 16 µM] (inactive)
CN(C)c1nc(Cc2ccc(NC(=O)c3ccc(C(F)(F)F)cc3)cc2)nc(N(C)C)c1CC(=O)O |  | 9.72% (inactive)
CCCC1OC2C[C@@H]3[C@H]4CCC5=CC(=O)C=C[C@]5(C)[C@H]4C(O)C[C@]3(C)[C@]2(C(=O)CO)O1 (stereo partly specified) |  | 6.39% (inactive)
O=C1Nc2ccc(I)cc2C1=Cc1cc(Br)c(O)c(Br)c1 |  | 5.34% (inactive)
CC(C)[C@H](O)C(=O)N[C@@H](C)C(=O)N[C@@H]1C(=O)N(C)CCc2ccccc21 |  | -1.84% (inactive)
COc1ccc2c(c1)c(C1=C(c3c[nH]c4ccccc34)C(=O)NC1=O)cn2CCCN(C)C |  | 4.03% (inactive)
NC(N)=Nc1nc(CSCCC(N)=NS(N)(=O)=O)cs1 |  | 6.74% (inactive)
CCCCC[C@H](O)C=C[C@H]1[C@H](O)CC(=O)[C@H]1CCCCCCC(=O)O |  | -2.79% (inactive)
CNC(=O)[C@H](Cc1ccccc1)NC(=O)[C@H](CC(C)C)[C@H](CSc1cccs1)C(=O)NO |  | -2.96% (inactive)
Cc1ccc(C(=O)N(CCCN)[C@@H](c2oc3cc(Cl)ccc3c(=O)c2Cc2ccccc2)C(C)C)cc1 | 3.3 nM (active) | 
c1ccc(CNc2nc(N3CCOc4ccccc43)nc3c2CCCC3)cc1 |  | 8.36% (inactive)
Nc1[nH]nc2nnc(-c3c(-c4ccccc4)nn4ccccc34)cc12 |  | -9.02% (inactive)
CCC(=O)NCC[C@@H]1CCc2ccc3c(c21)CCO3 |  | 6% (inactive)
C[C@H](CCC(=O)O)[C@H]1CC[C@H]2[C@H]3[C@@H](CC[C@]12C)[C@@]1(C)CC[C@@H](O)C[C@H]1C[C@@H]3O |  | 5.13% (inactive)
